Experimental data as given in PubChem BioAssay.
Active and inactive are the calls of the source.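 Rule for the calls, unless noted: active = at least 20% inhibition of 6-phosphogluconate dehydrogenase activity; inactive = the rest.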

Assays:
[1] = biological target: 6-phosphogluconate dehydrogenase, decarboxylating (Homo sapiens) (UniProt P52209); assay: inhibition of human phosphogluconate dehydrogenase – biochemical, recombinant enzyme, NADPH absorbance, primary screen (AID 1159550); conditions: recombinant 6PGD, NADPH absorbance 341 nm; at 10 µM; stronger effect = higher value
Chain of 6-phosphogluconate dehydrogenase, decarboxylating (Homo sapiens) (P52209 whole entry, looked up): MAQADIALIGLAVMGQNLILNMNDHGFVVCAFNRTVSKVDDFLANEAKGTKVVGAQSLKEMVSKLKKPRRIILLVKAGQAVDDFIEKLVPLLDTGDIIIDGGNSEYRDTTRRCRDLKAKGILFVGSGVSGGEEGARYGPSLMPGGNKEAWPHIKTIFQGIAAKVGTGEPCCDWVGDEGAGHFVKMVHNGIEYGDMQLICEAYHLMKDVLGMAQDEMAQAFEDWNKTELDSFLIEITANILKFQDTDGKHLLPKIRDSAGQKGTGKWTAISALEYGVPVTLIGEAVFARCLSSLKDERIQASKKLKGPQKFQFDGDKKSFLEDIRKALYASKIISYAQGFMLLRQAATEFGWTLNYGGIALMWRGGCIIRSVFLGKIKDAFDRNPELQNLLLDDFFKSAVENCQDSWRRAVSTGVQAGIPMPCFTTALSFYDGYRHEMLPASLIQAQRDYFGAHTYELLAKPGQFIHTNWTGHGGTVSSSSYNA

[2] = EMT-state selective cytotoxicity in co-culture – imaging, PC-3E GFP, TEM4-18 mCherry, primary screen (AID 1345086;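 active = compounds killing one labelled cell type while sparing the other, by normalised counts and ratio limits, not self-fluorescent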;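 for all read-outs here: cells exposed to compound for 72 h before imaging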;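 for red/green cell ratio (normalised): normalised mesenchymal count divided by normalised epithelial count so high means epithelial killing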); conditions: PC-3E GFP / TEM4-18 mCherry co-culture, imaging cell counts, at 1 µM; for red/green cell ratio (normalised): actives lie on both sides
[3] = tested on: Aerobactin synthetase IucA (Klebsiella pneumoniae hvKP1); assay: IucA enzyme inhibition, primary screen, biochemical, Spectrum library (AID 1346200; call rule not given here;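 note: 100% = wells without compound and 0% = wells lacking enzyme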); conditions: malachite green pyrophosphate, A620, at 8 µM, stronger effect = lower value
[4] = biological target: Mitogen-activated protein kinase 7 (Homo sapiens) (UniProt Q13164); assay: Gal4-ERK5 driven luciferase induction – cell-based, HTS, primary screen (AID 1508626;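 active = luciferase signal above three times the same-plate solvent-only control wells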;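 note: luciferase driven by Gal4-ERK5 fusion binding five Gal4 sites before minimal TATA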); conditions: HeLa Gal4-ERK5 transactivation, 18 h, at 5 µM, stronger effect = higher value
Chain of Mitogen-activated protein kinase 7 (Homo sapiens) (Q13164 whole entry, looked up, the tested form may be a part): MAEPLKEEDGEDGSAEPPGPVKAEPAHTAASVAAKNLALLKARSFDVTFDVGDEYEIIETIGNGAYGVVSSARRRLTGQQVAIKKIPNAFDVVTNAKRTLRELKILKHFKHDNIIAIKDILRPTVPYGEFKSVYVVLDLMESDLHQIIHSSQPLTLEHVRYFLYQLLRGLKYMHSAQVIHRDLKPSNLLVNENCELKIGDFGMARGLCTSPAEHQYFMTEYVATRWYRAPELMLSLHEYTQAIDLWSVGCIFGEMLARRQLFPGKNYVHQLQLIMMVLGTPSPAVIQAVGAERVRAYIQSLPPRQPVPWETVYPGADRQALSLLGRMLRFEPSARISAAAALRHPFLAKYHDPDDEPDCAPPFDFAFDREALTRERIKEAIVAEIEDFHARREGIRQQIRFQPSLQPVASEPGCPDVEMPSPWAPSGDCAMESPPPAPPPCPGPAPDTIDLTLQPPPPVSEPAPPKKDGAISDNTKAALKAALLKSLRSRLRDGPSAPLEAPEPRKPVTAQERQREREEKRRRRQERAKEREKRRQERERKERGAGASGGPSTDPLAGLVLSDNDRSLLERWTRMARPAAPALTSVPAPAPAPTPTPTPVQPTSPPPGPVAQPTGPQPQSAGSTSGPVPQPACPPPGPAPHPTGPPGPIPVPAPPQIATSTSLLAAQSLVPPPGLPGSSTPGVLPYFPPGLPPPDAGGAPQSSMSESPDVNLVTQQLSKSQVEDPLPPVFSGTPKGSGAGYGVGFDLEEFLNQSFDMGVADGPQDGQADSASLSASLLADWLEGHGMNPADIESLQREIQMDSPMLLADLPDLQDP

[5] = measured here: epithelial PC-3E GFP cell survival
[6] = measured here: mesenchymal TEM4-18 mCherry cell survival
[7] = counts scaled to control wells, 1 = unselective

Row | SMILES | inhibition [1] | red/green cell ratio (normalised) [2] | normalised cell number [2, 5] | normalised cell number [2, 6] | activity remaining [3] | luciferase signal [4] | red/green cell ratio (normalised) [2, 7]
1 | COc1ccc(C(=O)O)cc1OC | 7.84% (inactive) | 0.77 (inactive) | 1.22 | 0.94 | 78.5% (inactive) | 40 AU (inactive) | –
2 | O=C1c2ccccc2-c2cccc3cccc1c23 | -2.36% (inactive) | – | 1.23 | 1.01 | 106% (inactive) | 64 AU (inactive) | 0.82 (inactive)
3 | CC1(C)C(=O)[C@@H]2O[C@@H]2[C@@]2(C)C1C[C@@H](O)[C@]1(C)C2CC[C@@]2(C)[C@H](c3ccoc3)OC(=O)C3OC321 (stereo partly drawn) | 4.53% (inactive) | 1.01 (inactive) | 1.01 | 1.01 | 96.1% (inactive) | 24 AU (inactive) | –
4 | COc1cc2occc2c2oc(=O)ccc12 | 11.9% (inactive) | 1.13 (inactive) | 1 | 1.14 | 121% (inactive) | 84 AU (inactive) | –
5 | COc1cc2c(cc1-c1cc3cc4ccoc4cc3oc1=O)OCO2 | 0.213% (inactive) | 0.88 (inactive) | 0.99 | 0.87 | 113% (inactive) | 44 AU (inactive) | –
6 | CC(C)=CCCC1(C)C=Cc2c(O)c3c(c(CC=C(C)C)c2O1)OC12C(=CC4CC1C(C)(C)OC2(C/C=C(/C)C(=O)O)C4O)C3=O (stereo not drawn) | 3.01% (inactive) | 0.97 (inactive) | 0.89 | 0.87 | 106% (inactive) | 88 AU (inactive) | –
7 | COc1cccc(C=O)c1OC | 7.48% (inactive) | – | 0.98 | 1.02 | 93.4% (inactive) | 60 AU (inactive) | 1.04 (inactive)
8 | COc1cc2c(cc1O)CCNC2C (stereo not drawn) | -21.7% (inactive) | 0.92 (inactive) | 1 | 0.92 | 107% (inactive) | 120 AU (inactive) | –
9 | CC(C)=CCCC1(C)C=Cc2c(O)c3c(c(CC=C(C)C)c2O1)OC12C(CC4CC1C(C)(C)OC2(C/C=C(/C)C(=O)O)C4O)C3=O (stereo not drawn) | -6.13% (inactive) | 1.11 (inactive) | 0.96 | 1.07 | 119% (inactive) | 96 AU (inactive) | –
10 | CN1CCCCC1c1ccc(-c2cccnc2)nc1 (stereo not drawn) | -0.658% (inactive) | – | 0.96 | 1.04 | 113% (inactive) | 52 AU (inactive) | 1.09 (inactive)
11 | CC1(C)C2CC(=O)[C@]3(C)C(CC[C@@]4(C)[C@H](c5ccoc5)OC(=O)C5OC543)[C@@]2(C)[C@@H](O)C[C@H]1O (stereo partly drawn) | -2.4% (inactive) | 1.04 (inactive) | 0.78 | 0.8 | 107% (inactive) | 80 AU (inactive) | –
12 | Cc1[nH]c2ccccc2c1CN(C)C | -5.39% (inactive) | 0.92 (inactive) | 0.99 | 0.91 | 101% (inactive) | 44 AU (inactive) | –
13 | COc1cc2c(cc1OC)[C@@H]1C(=O)c3ccc(OC)c(CC=C(C)C)c3O[C@@H]1CO2 | 18.8% (inactive) | 0.91 (inactive) | 0.87 | 0.8 | 109% (inactive) | 68 AU (inactive) | –
14 | CC(=O)OC1CCC23C(=O)OC45CCC(C6=CC(=O)OC6)C4(C)CCC2C5CCC3(O)C1 (stereo not drawn) | -5.39% (inactive) | 0.32 (inactive) | 0.2 | 0.07 | 124% (inactive) | 16 AU (inactive) | –
15 | CCOC(=O)C1C(C=C(C)C)C1(C)C (stereo not drawn) | -0.74% (inactive) | 0.99 (inactive) | 1.19 | 1.18 | 107% (inactive) | 60 AU (inactive) | –
16 | CC(C)CCCC1(C)C=Cc2c(O)c3c(c(CCC(C)C)c2O1)OC12C(CC4CC1C(C)(C)OC2(CCC(C)C(=O)O)C4O)C3=O (stereo not drawn) | 0.442% (inactive) | 0.9 (inactive) | 0.98 | 0.88 | 98% (inactive) | 76 AU (inactive) | –
17 | COC(=O)NC(=S)Nc1ccccc1NC(=S)NC(=O)OC | -13.9% (inactive) | 0.85 (inactive) | 1.16 | 0.98 | 110% (inactive) | 8 AU (inactive) | –
18 | O=C1NC(=O)C(=O)C(=O)N1 | -13.9% (inactive) | 0.89 (inactive) | 1.09 | 0.98 | 123% (inactive) | 44 AU (inactive) | –
